# Source: PubChem
# HP1b chromo inh = HTS for Inhibitors of HP1-beta Chromodomain Interactions with Methylated Histone Tails; 390,000 compounds, 0.56% hits; AID 540317, 2011; Chromobox protein homolog 1 (Homo sapiens), P83916; AlphaScreen HP1-beta / biotin-H3K9me3 peptide binding; Potency, µM (titrated, usually from 114 µM), for the others: top-dose activity change, negative = inhibition, hits mostly inhibitors; further: nearly all actives have a fitted effect of over 70% in size
#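 HP1-beta protein (50 nM final) preincubated 30 min at room temperature with biotinylated H3(1-18)K9me3 peptide (50 nM) in PBS pH 7.4, 0.01% Tween-20, then compound added for 30 min. AlphaScreen streptavidin donor/nickel chelate acceptor beads (10 ug/mL final), 30 min dark, luminescence read.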
# VDR inh = Inhibitors of the vitamin D receptor (VDR): qHTS; Vitamin D3 receptor (Homo sapiens), P11473; VDR-SRC2-3 peptide fluorescence polarization, 2 h; Potency, µM, for inactives: max response, negative = inhibition, actives largely listed as inhibitors; 400,000 compounds, 0.93% hits; AID 504847, 2011; further: on the % scale 0 is the no-effect control and ±100 the full control effect
#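 VDR–SRC2-3 interaction, FP format. Cmpds 23 nl via pintool, brief spin, 2 h ambient incubation.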
# PLK1 PBD block = qHTS for Inhibitors of PLK1-PDB (polo-like kinase 1 - polo-box domain): Primary Screen | Serine/threonine-protein kinase PLK1 (Homo sapiens), P53350 | Plk1 PBD binding of FITC phosphopeptide, fluorescence polarization | Potency, µM, for the others: max response, negative = inhibition, hits mostly inhibitors | 360,000 compounds, 2.8% hits | AID 720504, 2013; further: series mostly up to about 57 µM; on the % scale 0 is the no-effect control and ±100 the full control effect; nearly all actives have a fitted effect of over 65% in size
# JMJD2A Tudor inh = qHTS Assay for Inhibitors of JMJD2A-Tudor Domain; Lysine-specific demethylase 4A (Homo sapiens), O75164; AlphaScreen JMJD2A-Tudor / H3K4me3 peptide binding; Potency, µM (highest dose often 114 µM), for inactives: top-dose activity change, negative = inhibition, hits mostly inhibitors; 390,000 compounds, 4.4% hits; AID 504339, 2011; further: on the % scale 0 is the no-effect control and ±100 the full control effect; nearly all actives have a fitted effect of over 50% in size
# Target sequence (O75164 whole entry, looked up, the tested form may be a part): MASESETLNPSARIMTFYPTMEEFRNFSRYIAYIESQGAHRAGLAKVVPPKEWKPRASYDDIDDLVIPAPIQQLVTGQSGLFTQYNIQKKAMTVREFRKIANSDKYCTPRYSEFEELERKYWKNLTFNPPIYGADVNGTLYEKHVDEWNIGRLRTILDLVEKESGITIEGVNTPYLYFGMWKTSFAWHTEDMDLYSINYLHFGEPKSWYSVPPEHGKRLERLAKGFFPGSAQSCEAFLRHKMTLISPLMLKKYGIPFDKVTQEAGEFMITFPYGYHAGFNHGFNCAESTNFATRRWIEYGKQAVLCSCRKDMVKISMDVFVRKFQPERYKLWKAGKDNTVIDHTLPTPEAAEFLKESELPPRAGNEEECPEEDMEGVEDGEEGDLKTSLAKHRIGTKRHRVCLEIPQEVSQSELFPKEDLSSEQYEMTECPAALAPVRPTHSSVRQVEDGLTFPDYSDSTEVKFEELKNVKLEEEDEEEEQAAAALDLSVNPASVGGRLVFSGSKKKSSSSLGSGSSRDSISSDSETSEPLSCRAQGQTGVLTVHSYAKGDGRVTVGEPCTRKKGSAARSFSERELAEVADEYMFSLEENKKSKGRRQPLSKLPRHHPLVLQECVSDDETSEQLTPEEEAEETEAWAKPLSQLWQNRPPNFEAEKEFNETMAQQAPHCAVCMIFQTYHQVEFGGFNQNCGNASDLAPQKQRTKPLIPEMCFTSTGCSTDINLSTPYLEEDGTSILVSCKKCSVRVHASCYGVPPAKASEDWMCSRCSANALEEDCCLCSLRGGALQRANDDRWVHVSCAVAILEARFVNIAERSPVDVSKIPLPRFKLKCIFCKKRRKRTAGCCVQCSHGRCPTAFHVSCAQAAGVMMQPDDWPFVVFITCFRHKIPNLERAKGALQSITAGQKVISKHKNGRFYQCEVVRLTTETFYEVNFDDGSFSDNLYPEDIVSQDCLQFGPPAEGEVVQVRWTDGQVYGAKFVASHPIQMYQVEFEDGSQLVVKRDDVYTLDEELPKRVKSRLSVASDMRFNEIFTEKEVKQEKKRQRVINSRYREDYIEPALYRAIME
# G9a inh = qHTS Assay for Inhibitors of Histone Lysine Methyltransferase G9a; Histone-lysine N-methyltransferase EHMT2 (Homo sapiens), Q96KQ7; G9a H3K9 monomethylation, AlphaScreen, 2 h; Potency, µM (highest dose often 102 µM), inactives show at the top dose activity, negative = inhibition, hits mostly inhibitors; 350,000 compounds, 8.8% hits; AID 504332, 2011; further: on the % scale 0 is the no-effect control and ±100 the full control effect; nearly all actives have a fitted effect of over 75% in size
#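 Quantitative HTS format: methyltransferase activity on a biotin-tagged H3K9 peptide is measured by AlphaScreen, using a rabbit anti-monomethyl-H3K9 antibody with streptavidin donor and anti-IgG acceptor beads. Final levels are 20 nM enzyme, 500 nM peptide, 20 uM SAM; 2 h RT.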
# BAZ2B block = qHTS Assay for Inhibitors of BAZ2B. AlphaScreen BAZ2B-H3K14Ac peptide displacement. 360,000 compounds, 4.4% hits. Bromodomain adjacent to zinc finger domain protein 2B (Homo sapiens), Q9UIF8. Potency, µM (titrated, usually from 114 µM), for inactives: at the top dose activity change, negative = inhibition, usual class: inhibitors. AID 504333, 2011; further: on the % scale 0 is the no-effect control and ±100 the full control effect; nearly all actives have a fitted effect of over 60% in size
#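 AlphaScreen luminescence quantifies BAZ2B engagement of H3K14Ac peptide; the protein and biotinylated peptide are both at 50 nM final, buffer PBS pH 7.4 with 0.01% Tween-20, all steps at room temperature.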
# VDR confirm = qHTS for Inhibitors of the vitamin D receptor (VDR): Hit Validation in Primary Screen | shares compounds with VDR inh | VDR-coactivator inhibition assay, qHTS confirmation | Potency, µM, most hits filed as inhibitors | 840 compounds, 89% hits | AID 602199, 2012
# VDR FP = qHTS for Inhibitors of the vitamin D receptor (VDR): Hit Validation using a Fluorescein Assay. 840 compounds, 48% hits. VDR-coactivator binding, fluorescein fluorescence polarization. shares compounds with VDR inh. Potency, µM (titrated, usually from 57.1 µM), for the others: at the top dose activity change, negative = inhibition, most hits filed as inhibitors
# VDR bla reporter = qHTS for Inhibitors of the vitamin D receptor (VDR): Hit Validation using a Beta-Lactamase Assay; Potency, µM (highest dose often 46.1 µM), for inactives: at the highest dose activity change, negative = inhibition, actives largely listed as inhibitors; 840 compounds, 23% hits; shares compounds with VDR inh; VDR beta-lactamase reporter cells, FRET ratio; cells co-treated with VDR agonist LG190178; further: on the % scale 0 is the no-effect control and ±100 the full control effect
# VDR cytotox = qHTS for Inhibitors of the vitamin D receptor (VDR): Hit Validation using a Cytotoxicity Assay. shares compounds with VDR inh. cytotoxicity counter-screen, cell viability, qHTS. Potency, µM (top dose mostly 48.3 µM), for inactives: at the top dose activity change, negative = cytotoxicity, usual class: cytotoxic. 840 compounds, 18% hits. AID 602204, 2012;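 further: plate controls were DMSO for no effect and high-concentration cycloheximide for full effect; nearly all actives have a fitted effect of over 75% in size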
# The depositor's hits bear a star; ? = inconclusive; . = no result shown; [ ] = dose if it differs, or a comment. The list is not random: actives were taken first. Their share in the collection is about 11%. The call rests on the fitted dose curve; in most records, active means well fitted curve in the direction sought with a large enough effect; inconclusive means small, poorly fitted or top-dose-only effect, or another doubt; inactive means no such curve, though single readings can be large; an effect the other way counts as inactive or inconclusive. Potency means the concentration at half of the fitted maximal effect.
SMILES,HP1b chromo inh,VDR inh,PLK1 PBD block,JMJD2A Tudor inh,G9a inh,BAZ2B block,VDR confirm,VDR FP,VDR bla reporter,VDR cytotox
O=C(/C=C/c1ccc(F)cc1)c1ccccc1Br,90.0%,31.6µM*,-16.6%,30.4%,-0.2%,51.4%,11.9*,?,?,?
CCCCOc1ccc(Cl)cc1Nc1nc(NCCO)nc(N2CCCC2)n1,13.0%,5.7%,.,-32.6%,.,.,.,.,.,.
CCS(=O)(=O)c1ncc(Cl)c(C(=O)Nc2ccc(S(=O)(=O)N3CCCC(C)C3)cc2)n1 (stereo not drawn),-5.0%[57 µM],?,?,?,79.4µM*,-24.2%[57.1 µM],5.01*,2.82µM*,10.3µM*,9.47µM*
Cc1ccc(NN2C(=O)C=C(c3ccccc3)C2=O)cc1,-33.4%,25.1µM*,8.44µM*,-32.4%,10µM*,-31.2%,8.44*,?,?,-1.9%
Fc1ccc(C(c2nnnn2C2CCCC2)N(Cc2ccco2)CC2CCCO2)cc1 (stereo not drawn),-14.7%,-5.1%,-17.7%,-1.5%[11.4 µM],1.2%[59 µM],-3.3%,.,.,.,.
Cn1cc([N+](=O)[O-])c(C(=O)Nc2cc(Oc3ccccc3)cc([N+](=O)[O-])c2)n1,6.6%,-10.3%,-14.6%,-18.3%,-21.9%[59 µM],?,.,.,.,.
N#Cc1c(Nc2ccc(Cl)cc2)s[nH]c1=O,-4.6%,10µM*,?,79.4µM*,.,-5.3%,7.52*,?,1.7%,-14.3%
O=C(Nc1cc(Cl)ccc1F)C1=COCCO1,30.4%,18.8%,1.2%,-4.9%,10.2%[2.33 µM],2.8%,.,.,.,.
CCOC(=O)c1c(NC(=O)c2ccco2)n(C2CCCCC2)c2nc3ccccc3nc12,54.3%,?,-22.8%,-14.5%,50.1µM*,13.3%,3.16*,?,-20.3%,-7.4%
Cc1ccc(C(C[N+](=O)[O-])n2nc(C)cc2C)cc1 (stereo not drawn),15.0%,79.4µM*,16.8µM*,-24.3%,?,-13.3%,13.4*,8.91µM*,?,?
Cc1cccc(NC(c2ccc(O)cc2)c2ccc3ccc(C)nc3c2O)n1 (stereo not drawn),?,44.7µM*,4.23µM*,44.7µM*,4.47µM*,?,10.6*,?,26.4%,0.4%
O=C(Nc1cc(S(=O)(=O)N2CCOCC2)ccc1N1CCCCC1)c1cc(-c2ccccn2)nc2ccccc12,?,44.7µM*,4.23µM*,79.4µM*,2.82µM*,-31.3%,23.8*,8.91µM*,21.8%,-2.3%
CC1=NN(c2ccccc2)C(=O)/C1=C\C=C\c1ccccc1,10µM*,39.8µM*,0.0%,10µM*,2.24µM*,3.98µM*,18.9*,?,?,-25.3%
Cc1[nH][nH]c(=O)c1C(c1c(C)[nH][nH]c1=O)c1cn(C)c2ccccc12,-19.2%,4.7%,-17.7%,?,.,?,.,.,.,.
COc1ccccc1NS(=O)(=O)c1cc(C(=O)NCCC(C)C)ccc1F,36.3%,18.8%,-2.5%,-8.5%,12.7%,1.7%,.,.,.,.
CN(C)S(=O)(=O)c1ccc(C(=O)NC(=O)CSc2nnnn2C)cc1,33.8%,-17.4%,4.0%,-4.1%,.,.,.,.,.,.
COc1ccc(C(=O)/C=C/C(=O)N(CC(=O)NC2CCCCC2)Cc2ccccc2)c(O)c1,33.2%,28.2µM*,5.32µM*,-16.8%,.,?,11.9*,?,13µM*,?
CCOC(=O)c1c2c(n(-c3ccc(OC)cc3)c1C)C(=O)C(=O)c1ccccc1-2,?,17.8µM*,?,17.8µM*,.,.,11.9*,11.2µM*,5.8µM*,6.31µM*
Nc1ncnc2c1ncn2[C@@H]1O[C@H](COP(=O)(O)OP(=O)(O)O)[C@@H](O)[C@H]1O,.,4.9%,.,.,35.0%[59 µM],.,.,.,.,.
COc1ccc(Br)cc1CN1C(=O)NC2(CCCCCC2)C1=O,17.0%,-1.4%,-4.5%,-7.7%,30.9%,4.8%,.,.,.,.
O=C1NC(=S)SC1=Cc1cccs1,?,20.0%,?,-31.7%,.,.,.,.,.,.
O=c1c2ccccc2c(-c2ccccc2)nn1-c1cc(Cl)ccc1[N+](=O)[O-],-10.8%,2.7%,-15.6%,-28.8%[11.4 µM],-8.2%[59 µM],?,.,.,.,.
N#Cc1cnn2c(-c3cccc([N+](=O)[O-])c3)ccnc12,28.7%,-27.1%,2.9%,4.8%,10.3%[59 µM],4.6%,.,.,.,.
COc1ccc(CCNC(=O)CCn2c(=O)c3ccccc3n(Cc3cc(C)ccc3C)c2=O)cc1OC,2.6%,5.3%,.,-13.3%,0.7%[59 µM],-1.6%,.,.,.,.
O=C(NC1CCCCC1)NC1C2CC3CC(C2)CC1C3 (stereo not drawn),40.5%,9.9%,5.4%,9.6%,64.1%,-2.3%,.,.,.,.
O=C(CCN1CCN(c2ccccc2F)CC1)c1ccc(Br)cc1,20.1%,17.8µM*,8.44µM*,-25.5%,3.16µM*,-4.5%,16.8*,?,?,?
CCOC(=O)C1=C(C)N=C2SC(C(=O)OC)=CC(=O)N2C1c1ccc(F)cc1 (stereo not drawn),?,22.4µM*,-25.7%,25.1µM*,?,?,13.4*,?,14.9%,?
COc1ccc2c(c1)c(CC(=O)NCc1ccc3c(c1)OCO3)c(C)n2C(=O)c1ccc(Cl)cc1,.,0.8%,.,.,.,.,.,.,.,.
Cc1ccc(NC(=O)CSc2nnc3ccc(-c4cccnc4)nn23)cc1,2.9%,0.4%,-0.3%,-11.5%,2.1%,-5.6%,.,.,.,.
COC(=O)CC1C(C)(C)C(OC(C)=O)[C@@]2(O)C=C3C4CC(=O)OC(c5ccoc5)[C@]4(C)CCC3[C@@]1(C)C2=O (stereo partly drawn),.,-3.6%,.,.,-38.6%[2.33 µM],.,.,.,.,.
